ELG1 DNA repair: inhibitors of ELG1-dependent DNA repair in HEK293T cells | HEK293T ELG1-luciferase reporter, luminescence, 16 h; DNA damage induced by 5-fluorouridine | Potency, µM (highest dose often 46.1 µM), inactives show at the top dose activity change, negative = inhibition, most hits filed as inhibitors | hit rate 2.3% among 330,000 | AID 504467; further: on the % scale 0 is the no-effect control and ±100 the full control effect; nearly all actives have a fitted effect of over 55% in size
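5-Fluorouridine DNA damage + compound/DMSO, 2,000 cells/well, 16 h, 37 °C/5% CO2. ONE-Glo, 30 min RT, luminescence. Readout = decrease in reporter signal.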
FLuc counter: firefly luciferase modulation, counter-screen for miR-21 project. P08659. purified FLuc, Km substrates, luminescence inhibition. Potency, µM (doses to about 57.5 µM), for inactives: at the top dose activity change, negative = inhibition, usual class: inhibitors. hit rate 6.9% among 360,000;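 further: plate controls were vehicle for no effect and reference inhibitor for full effect; nearly all actives have a fitted effect of over 55% in size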
Target sequence (P08659 whole entry, looked up): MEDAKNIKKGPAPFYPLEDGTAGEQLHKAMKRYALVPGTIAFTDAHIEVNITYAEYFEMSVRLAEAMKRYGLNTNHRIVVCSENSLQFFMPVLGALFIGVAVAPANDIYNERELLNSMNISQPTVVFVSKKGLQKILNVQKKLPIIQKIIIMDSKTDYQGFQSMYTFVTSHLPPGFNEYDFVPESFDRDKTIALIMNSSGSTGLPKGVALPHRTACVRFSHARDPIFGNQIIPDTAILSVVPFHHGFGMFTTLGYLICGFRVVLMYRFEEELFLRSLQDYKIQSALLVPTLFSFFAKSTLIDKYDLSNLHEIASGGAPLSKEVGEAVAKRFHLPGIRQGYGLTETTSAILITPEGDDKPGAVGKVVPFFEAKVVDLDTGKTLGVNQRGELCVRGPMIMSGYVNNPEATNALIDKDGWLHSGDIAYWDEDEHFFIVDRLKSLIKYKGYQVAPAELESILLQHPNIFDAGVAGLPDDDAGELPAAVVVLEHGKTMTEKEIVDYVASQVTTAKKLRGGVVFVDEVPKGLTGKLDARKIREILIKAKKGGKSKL
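Biochemical qHTS of compounds, final roughly 60 µM downward over six points, against 10 nM purified firefly luciferase using Km concentrations of substrates (10 uM D-luciferin, 10 uM ATP) in Tris acetate pH 7.5 buffer; luminescence output.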
Rab9 promoter act: Rab9 promoter activation; Huh7 Rab9 promoter-luciferase reporter, luminescence, 24 h; Potency, µM (doses to about 9.22 µM), for inactives: at the top dose activation, negative = inhibition, hits mostly activators; hit rate 2.8% among 320,000; AID 485297; further: % of control where 0% means no effect; nearly all actives have a fitted effect of over 60% in size
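Measured in stably transfected Huh7 cells bearing a Rab9 promoter–luciferase construct: 24 h compound treatment at 37 °C, followed by luminescence detection.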
NPC1 promoter act: NPC1 promoter activation | hit rate 2.4% among 320,000 | AID 485313 | Huh7 NPC1 promoter luciferase reporter, 24 h | Potency, µM (top dose mostly 9.22 µM), inactives show top-dose activation, actives largely listed as activators; further: % of control where 0% means no effect; nearly all actives have a fitted effect of over 60% in size
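Quantitative HTS used a cell-based reporter: Huh7 cells stably bearing the NPC1 promoter upstream of luciferase were treated with compounds for 24 h, and promoter activation was read as luminescence.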
ELG1 genotoxic: genotoxicity induction in ELG1-luciferase HEK293T cells; Potency, µM (top dose mostly 46 µM), inactives show at the top dose activity change, positive = activation, most hits filed as activators; HEK293T ELG1-luciferase reporter, luminescence, 16 h; AID 504466; hit rate 1.3% among 330,000; further: % of control where 0% means no effect; nearly all actives have a fitted effect of over 60% in size
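After overnight (16 hr) compound treatment at 37 °C, ELG1-luciferase HEK293T cells were lysed with ONE-Glo; luminescence quantified 30 min later at room temperature.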
SMN2 splice up: enhancers of SMN2 splice variant expression. HEK293 SMN2-luciferase splicing reporter, luminescence, 30-36 h. Potency, µM (series often up to 46.1 µM), inactives show at the top dose activity change, positive = activation, usual class: activators. hit rate 2.8% among 210,000. AID 1458; further: % of control where 0% means no effect; nearly all actives have a fitted effect of over 55% in size
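HEK293 cells carry an SMN2 […]–luciferase reporter in which exon 7 inclusion puts luciferase in frame. Cells were plated 10-12 h before compound addition, then incubated 30-36 h at 37C. ONE-Glo luminescence was read; sodium butyrate at 4.5 mM final served as control.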
Numbers without * were called inactive; ? = inconclusive; · = no result given; [ ] = dose if it differs, or a comment. Hits are enriched below; roughly 9.4% of the tested compounds scored in any of these assays. The call rests on the fitted dose curve; in most records, active means well fitted curve in the direction sought with a large enough effect; inconclusive means small, poorly fitted or top-dose-only effect, or another doubt; inactive means no such curve, though single readings can be large; an effect the other way counts as inactive or inconclusive. Potency means the concentration at half of the fitted maximal effect.

SMILES | ELG1 DNA repair | FLuc counter | Rab9 promoter act | NPC1 promoter act | ELG1 genotoxic | SMN2 splice up
COc1ccc(C2C3=C(N=C4SCC(=O)N42)c2ccccc2CC3)cc1 (stereo not drawn) | 0.0% | 10.7µM* | 22.6% | 28.8% | ? | -5.4%
COc1ccc(OC)c(NC(=O)CN2C(=O)COc3ccc(S(=O)(=O)NC4CCCC4)cc32)c1 | · | -6.7% | · | · | · | ·
Clc1ccc2ncc(-c3nnnn3-c3ccccc3)c(-c3ccccc3)c2c1 | -14.2% | -0.2% | -11.7% | 0.8% | -18.0% | -6.0%
O=C(Nc1cc(Br)ccc1O)c1cc(-c2cccs2)on1 | ? | ? | ? | 22.9% | 29.2% | ·
O=C(N/N=C/c1cccnc1)c1cc(-c2ccccc2OCc2ccccc2)n[nH]1 | ? | -16.7% | -5.3% | 0.0% | -9.1% | ·
O=C(N/N=C/c1cccnc1)c1cc(-c2ccc(Br)cc2)nc2ccccc12 | 13µM* | 6.75µM* | -0.3% | -15.7% | -3.6% | ·
Cc1cc(C)cc(NC(=O)C(CC(C)C)NC(=O)C2CCCCC2)c1 (stereo not drawn) | · | 1.1% | · | · | · | 13.1%
O=C(O)CSc1ccc(NC(=O)Nc2ccccc2F)cc1 | 12.5% | 12µM* | 2.1% | -1.6% | 2.3% | ·
COc1cc(C(=O)N2CCN(C(=O)COc3ccc4ccccc4c3)CC2)cc(OC)c1OC | -19.6% | 10.7µM* | 0.7% | 8.5% | 2.2% | -8.2%
Cc1cc(C(=O)Nc2nnc(C(F)(F)F)s2)no1 | ? | ? | 14.4% | 10.8% | 16.8% | 25.1%
Cc1ccc(NC(=O)CSc2nnc(-c3ccncc3)o2)cc1 | -2.8% | 4.4% | 7.1% | 1.8% | -2.5% | 8.1%
Cc1cccc(N2CCN(C(=O)c3ccc4c(Cl)c5c(nc4c3)CCCC5)CC2)c1C | · | -4.0% | · | · | · | -1.5%
CCOC(=O)c1sc(Nc2ccc(Br)cc2)nc1C | ? | 19µM* | 16.6% | 15.5% | 7.8% | ·
Cc1cccc(NC(=O)c2ccc(C(=O)Nc3cccc(C)c3)nc2)c1 | 2.1% | -11.8% | 11.6% | 10.8% | -2.4% | -31.0%
CC(Oc1ccccc1F)C(=O)Nc1ccc2ccccc2c1 (stereo not drawn) | ? | ? | 5.0% | -3.7% | 2.0% | 3.55µM*
CNC(=S)N1CCN(c2nc3ccccc3s2)CC1 | ? | 16.9µM* | ? | ? | 17.1% | ·
CCSc1nnc(NC(=O)c2ccc(Br)s2)s1 | ? | 15.1µM* | ? | ? | ? | ?
CCCc1cc(C(=O)Nc2cc(Br)ccc2O)no1 | ? | ? | 25.3% | 16.0% | 13µM* | ?
O=C(O)Cc1ccc(-c2ccccc2-c2ccccc2)cc1 | 1.9% | 1.6% | -3.8% | -2.2% | 9.4% | -22.0%
O=C(Nc1ccc(N2CCN(C(=O)c3ccc(Cl)cc3)CC2)cc1)c1ccc2c(c1)OCCO2 | 4.11µM* | ? | -28.2% | -23.2% | -28.6% | -65.5%
Cc1nc2ccc(S(=O)(=O)CCC(=O)Nc3ccc(F)cc3C)cc2s1 | · | 1.4% | · | · | · | ·
COc1cccc(CNn2c(-c3cccc(C)c3)nc3ccccc3c2=O)c1O | 16.4µM* | 1.7% | -1.1% | -4.1% | -6.8% | -16.1%
O=C(Nc1ccc2nc(-c3ccc4nc[nH]c4c3)[nH]c2c1)c1cccs1 | -22.1% | 21.3µM* | -2.6% | -0.9% | -0.6% | -7.5%
O=C(O)c1cccc(N/N=C/c2ccc(F)c(F)c2)c1 | ? | 0.338µM* | 0.282µM* | 0.282µM* | ? | 1.12µM*
O=c1c(-c2ccc(Br)cc2)coc2c(CN3CCOCC3)c(O)ccc12 | ? | -21.2% | -5.8% | -0.2% | 7.6% | -8.8%
SMILES | ELG1 DNA repair | FLuc counter | Rab9 promoter act | NPC1 promoter act | ELG1 genotoxic | SMN2 splice up
O=C(Cc1nc2ccccc2[nH]1)N/N=C/c1ccccc1 | ? | 15.1µM* | 8.2% | 5.0% | 1.3% | ·
COc1ccc(Cc2[nH]n3c(=O)cc(C(C)C)nc3c2-c2ccccc2)cc1 | 8.2µM* | -6.6% | -42.0% | -20.0% | -7.1% | -78.5%
O=C(Nc1cccc(F)c1)Nc1ccc(Cl)cn1 | ? | ? | ? | ? | 17.3% | ·
COc1ccc(N/C(C)=C/C(=O)c2ccccc2)cc1 | ? | 3.01µM* | 2.82µM* | ? | ? | 12.6µM*
COc1ccccc1C(=O)COC(=O)c1cc(=O)[nH]c2ccccc12 | ? | -8.0% | -1.4% | -1.6% | ? | ·
CCCCOC(=O)c1ccc(OC(=O)c2sc3ncn(Cc4ccccc4Cl)c(=O)c3c2C)cc1 | · | 2.4% | · | · | · | ·
Nc1ccc2oc(Cc3ccc(Cl)cc3)nc2c1 | · | ? | · | · | · | -0.6%
CCc1noc(C)c1C(=O)N(CC)CC(=O)Nc1ccccc1C(F)(F)F | 9.3% | -22.5% | -4.5% | -0.2% | 3.3% | ·
Cc1ccc(/C(N)=N/OC(=O)c2ccc(F)cc2)cc1 | ? | 4.78µM* | 14.9% | 15.7% | 10.3µM* | ?
Cc1ccc(C)c(CSc2nc3c([nH]c4ccccc43)c(=O)n2C)c1 | · | -0.2% | · | · | · | ·
Cc1ccc(Nc2nc(N)nc(CN3CCN(Cc4ccc5c(c4)OCO5)CC3)n2)cc1C | 13µM* | -12.7% | -17.5% | -9.7% | -9.0% | -22.5%
COc1ccc2cc(-c3cn4c(n3)sc3cc(F)ccc34)c(=O)oc2c1 | · | 9.53µM* | · | · | · | ·
O=C(O)/C=C/C(O)c1ccc(Cl)cc1 (stereo not drawn) | 16.4% | 26.9µM* | 4.4%[46.1 µM] | 3.9%[46.1 µM] | -3.6% | -7.7%
CN1CCN(c2cnn(-c3ccccc3)c(=O)c2Br)CC1 | ? | -5.8% | 14.5% | 4.5% | 15.2% | ?
COc1ccc(-c2cn3cc(Br)cnc3n2)cc1 | ? | ? | ? | 8.6% | 20.6µM* | 10µM*
O=C(Nc1ccc(Cl)cc1)c1cc(S(=O)(=O)N2CCOCC2)cs1 | 14.6µM* | -3.2% | -0.2% | -1.9% | -4.8% | -64.6%
c1ccc2[nH]c(NN=C3CCCCCC3)nc2c1 | ? | 3.38µM* | 3.55µM* | 9.9% | ? | 11.2µM*
CCN(C(=O)c1cc2c(=O)oc3ccccc3c2s1)c1ccc(C)c(C)c1 | · | -16.9% | · | · | · | 7.2%
COc1ccc2c(c1)C(=NN)c1cc(OC)ccc1-2 | 22.5% | 10.7µM* | ? | 28.8% | 3.7% | -10.0%
O=C(Nc1ccccc1O)c1cc2cc(Br)ccc2oc1=O | ? | ? | ? | 3.55µM* | ? | ·
Cc1ccccc1NC(=O)CSc1nc(-c2ccccc2)cc(=O)[nH]1 | 0.9% | -10.1% | -5.9% | -5.1% | 6.3% | ·
COc1ccc(Nc2ncnc3c2nc2n3CCCCC2)cc1 | · | 16.9µM* | · | · | · | ·
CCCc1cc(=O)n2[nH]c(-c3ccccc3)cc2n1 | ? | 16.9µM* | 2.82µM* | 3.98µM* | ? | 11.2µM*

High-throughput results from PubChem.
